Measured values taken from the supplement of paper PMC10849652.
Targets with a hit are over-represented here; the source holds about 7,900 in all. About 0.6% of all pairs of compound and target were hits. Unmarked numbers belong to inactive results.

Key:
Test in all cases: log2 fold change, soluble protein after heating vs DMSO (PISA); higher = thermal stabilisation; K562 cells, 10 uM, 30 min; active = over 0.2 and 3.5 SD of the protein, either way, in both replicates (recomputed)
[1] = compound: CC[C@@H]1C(=O)N(C)c2cnc(Nc3ccc(C(=O)NC4CCN(C)CC4)cc3OC)nc2N1C1CCCC1
In short: (§1)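 Soluble protein was quantified by TMTpro 16plex LC-MS/MS after channel sums were equalised. It was obtained as the supernatant after 21,000xg for 90 min from pooled aliquots of K562 cells (2×10^6 cells/mL, 10 μM compound, 30 min) heated for 3 min across 48°C-58°C and extracted in PBS with 0.5% NP-40 at 4°C. Thermal stability values are relative to control samples and come from duplicates. They are given as log2 fold changes.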

volasertib = compound: CC[C@@H]1C(=O)N(C)c2cnc(Nc3ccc(C(=O)N[C@H]4CC[C@H](N5CCN(CC6CC6)CC5)CC4)cc3OC)nc2N1C(C)C [volasertib]
In short: as §1

[2] = compound: CC[C@H](C)N1C=C(C2=C(C=C(C=C21)C3=CN=C(C=C3)N4CCNCC4)C(=O)NCC5=C(C=C(NC5=O)C)C)C
In short: as §1

epoxomicin = compound: CC[C@H](C)[C@@H](C(=O)N[C@@H]([C@@H](C)O)C(=O)N[C@@H](CC(C)C)C(=O)[C@]1(CO1)C)NC(=O)[C@H]([C@@H](C)CC)N(C)C(=O)C [epoxomicin]
In short: as §1

[3] = compound: CCn1c(C(=O)N(C2CC2)C2CC2)cc2c3c(ncn3C)c(Nc3cc(C)n(C)n3)nc21
In short: as §1

[4] = compound: CCn1cc(-c2ccnc3[nH]c(-c4cccc(CN(C)C)c4)cc23)c(-c2ccc(NC(=O)N(C)C)cc2)n1
In short: as §1

[5] = compound: CN(C)CC(=O)Nc1ccc2[nH]c(=O)c3ccccc3c2c1
In short: as §1

rosiglitazone = compound: CN(CCOC1=CC=C(C=C1)C[C@H]2C(=O)NC(=O)S2)C3=CC=CC=N3 (racemic) [rosiglitazone]
In short: as §1

[6] = compound: CN1C2=C(C3=C1C(=O)N(N=C3)CC4=CC(=CC=C4)N)SC(=C2)S(=O)C
In short: as §1

[7] = compound: CN1CCC(CNc2ccc3ncc(-c4cccc(OC(F)(F)F)c4)n3n2)CC1
In short: as §1

saracatinib = compound: CN1CCN(CCOc2cc(OC3CCOCC3)c3c(Nc4c(Cl)ccc5c4OCO5)ncnc3c2)CC1 [saracatinib]
In short: as §1

sotrastaurin = compound: CN1CCN(c2nc(C3=C(c4c[nH]c5ccccc45)C(=O)NC3=O)c3ccccc3n2)CC1 [sotrastaurin]
In short: as §1

alvocidib = compound: CN1CC[C@H](c2c(O)cc(O)c3c(=O)cc(-c4ccccc4Cl)oc23)[C@H](O)C1 [alvocidib]
In short: as §1

Tubastatin A = compound: CN1CCc2c(c3ccccc3n2Cc2ccc(C(=O)NO)cc2)C1 [Tubastatin A]
In short: as §1

[8] = compound: CNC(=O)C1=CC=CC=C1NC2=NC(=NC=C2Cl)NC3=C(C=C(C=C3)N4CCOCC4)OC
In short: as §1

defactinib = compound: CNC(=O)c1ccc(Nc2ncc(C(F)(F)F)c(NCc3nccnc3N(C)S(C)(=O)=O)n2)cc1 [defactinib]
In short: as §1

rucaparib = compound: CNCc1ccc(-c2[nH]c3cc(F)cc4c3c2CCNC4=O)cc1 [rucaparib]
In short: as §1

[9] = compound: CNc1nc(-c2ccc3c(N)n[nH]c3c2)cc(N2C[C@@H](C(=O)NC3CCCCC3)CC[C@H]2C)n1
In short: as §1

encorafenib = compound: COC(=O)N[C@@H](C)CNc1nccc(-c2cn(C(C)C)nc2-c2cc(Cl)cc(NS(C)(=O)=O)c2F)n1 [encorafenib]
In short: as §1

[10] = compound: COC(=O)[C@H](CCSC)NC(=O)C1=C(C=C(C=C1)NC[C@H](CS)N)C2=CC=CC=C2
In short: as §1

Chain of UniProt Q15102 (Q15102 whole entry, looked up): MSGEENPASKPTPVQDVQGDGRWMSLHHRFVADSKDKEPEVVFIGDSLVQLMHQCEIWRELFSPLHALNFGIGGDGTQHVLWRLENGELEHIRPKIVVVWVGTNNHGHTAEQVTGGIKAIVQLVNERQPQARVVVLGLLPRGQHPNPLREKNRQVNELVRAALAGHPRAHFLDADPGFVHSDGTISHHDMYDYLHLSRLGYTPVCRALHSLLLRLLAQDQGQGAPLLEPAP
Chain of UniProt P35580 (P35580 whole entry, looked up): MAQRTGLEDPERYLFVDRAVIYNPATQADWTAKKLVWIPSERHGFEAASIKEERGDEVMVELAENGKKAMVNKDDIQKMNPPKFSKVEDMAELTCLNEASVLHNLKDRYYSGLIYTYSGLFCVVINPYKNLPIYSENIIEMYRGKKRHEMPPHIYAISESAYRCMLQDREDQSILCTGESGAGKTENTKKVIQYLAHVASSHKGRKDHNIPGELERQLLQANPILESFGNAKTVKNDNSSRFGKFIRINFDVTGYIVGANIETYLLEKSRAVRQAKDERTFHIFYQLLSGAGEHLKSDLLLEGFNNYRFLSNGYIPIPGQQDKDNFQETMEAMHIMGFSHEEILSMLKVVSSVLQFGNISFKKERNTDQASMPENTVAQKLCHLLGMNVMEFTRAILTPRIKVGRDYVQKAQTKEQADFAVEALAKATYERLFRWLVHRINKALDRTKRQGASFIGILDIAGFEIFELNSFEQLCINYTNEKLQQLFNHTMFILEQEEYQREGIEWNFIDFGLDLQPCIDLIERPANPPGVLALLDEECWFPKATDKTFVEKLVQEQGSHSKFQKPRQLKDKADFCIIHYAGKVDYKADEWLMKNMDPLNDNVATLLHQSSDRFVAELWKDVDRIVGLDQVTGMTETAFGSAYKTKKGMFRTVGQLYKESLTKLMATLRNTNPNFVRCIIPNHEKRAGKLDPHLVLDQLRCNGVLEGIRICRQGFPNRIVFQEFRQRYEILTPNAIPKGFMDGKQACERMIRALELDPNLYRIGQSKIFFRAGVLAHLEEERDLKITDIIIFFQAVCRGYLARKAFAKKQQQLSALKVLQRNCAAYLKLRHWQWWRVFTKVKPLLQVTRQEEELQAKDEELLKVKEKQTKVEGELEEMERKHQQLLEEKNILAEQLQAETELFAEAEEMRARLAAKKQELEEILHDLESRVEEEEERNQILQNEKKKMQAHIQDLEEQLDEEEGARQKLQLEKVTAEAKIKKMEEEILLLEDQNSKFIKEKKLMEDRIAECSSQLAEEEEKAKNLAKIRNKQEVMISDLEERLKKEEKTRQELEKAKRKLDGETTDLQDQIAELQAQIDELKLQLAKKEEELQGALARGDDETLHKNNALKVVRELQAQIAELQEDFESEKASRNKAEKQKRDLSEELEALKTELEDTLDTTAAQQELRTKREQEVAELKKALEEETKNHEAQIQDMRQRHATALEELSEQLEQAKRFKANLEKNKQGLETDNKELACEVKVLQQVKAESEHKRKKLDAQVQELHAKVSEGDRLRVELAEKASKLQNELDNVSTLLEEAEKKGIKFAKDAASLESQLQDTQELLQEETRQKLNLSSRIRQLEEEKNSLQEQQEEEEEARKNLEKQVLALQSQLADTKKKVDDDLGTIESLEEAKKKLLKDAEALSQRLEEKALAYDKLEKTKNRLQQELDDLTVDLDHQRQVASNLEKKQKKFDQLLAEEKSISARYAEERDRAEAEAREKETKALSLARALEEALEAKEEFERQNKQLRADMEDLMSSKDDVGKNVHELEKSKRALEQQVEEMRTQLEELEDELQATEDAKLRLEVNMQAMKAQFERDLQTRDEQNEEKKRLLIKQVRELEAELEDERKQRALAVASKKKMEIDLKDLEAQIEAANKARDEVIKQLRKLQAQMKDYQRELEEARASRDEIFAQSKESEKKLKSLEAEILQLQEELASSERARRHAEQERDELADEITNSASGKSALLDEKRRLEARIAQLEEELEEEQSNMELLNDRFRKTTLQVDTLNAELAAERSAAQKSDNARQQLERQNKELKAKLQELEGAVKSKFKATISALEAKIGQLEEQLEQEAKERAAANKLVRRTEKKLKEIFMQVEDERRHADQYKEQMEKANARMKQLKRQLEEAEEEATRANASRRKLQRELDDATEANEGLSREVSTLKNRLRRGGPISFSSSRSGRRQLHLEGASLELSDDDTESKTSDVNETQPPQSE
Chain of UniProt Q9HAN9 (Q9HAN9 whole entry, looked up): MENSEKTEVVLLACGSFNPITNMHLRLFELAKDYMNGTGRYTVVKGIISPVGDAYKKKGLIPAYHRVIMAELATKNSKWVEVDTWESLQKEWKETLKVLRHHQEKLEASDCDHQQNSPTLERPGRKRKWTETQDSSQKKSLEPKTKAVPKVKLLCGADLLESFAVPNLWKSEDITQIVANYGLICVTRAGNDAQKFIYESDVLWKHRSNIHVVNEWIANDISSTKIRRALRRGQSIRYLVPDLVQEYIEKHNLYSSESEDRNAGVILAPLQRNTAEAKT
Chain of UniProt O95182 (O95182 whole entry, looked up): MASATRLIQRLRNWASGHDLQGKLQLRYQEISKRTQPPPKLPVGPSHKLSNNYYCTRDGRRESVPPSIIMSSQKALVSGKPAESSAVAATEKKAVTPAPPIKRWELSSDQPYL
Chain of UniProt O00567 (O00567 whole entry, looked up): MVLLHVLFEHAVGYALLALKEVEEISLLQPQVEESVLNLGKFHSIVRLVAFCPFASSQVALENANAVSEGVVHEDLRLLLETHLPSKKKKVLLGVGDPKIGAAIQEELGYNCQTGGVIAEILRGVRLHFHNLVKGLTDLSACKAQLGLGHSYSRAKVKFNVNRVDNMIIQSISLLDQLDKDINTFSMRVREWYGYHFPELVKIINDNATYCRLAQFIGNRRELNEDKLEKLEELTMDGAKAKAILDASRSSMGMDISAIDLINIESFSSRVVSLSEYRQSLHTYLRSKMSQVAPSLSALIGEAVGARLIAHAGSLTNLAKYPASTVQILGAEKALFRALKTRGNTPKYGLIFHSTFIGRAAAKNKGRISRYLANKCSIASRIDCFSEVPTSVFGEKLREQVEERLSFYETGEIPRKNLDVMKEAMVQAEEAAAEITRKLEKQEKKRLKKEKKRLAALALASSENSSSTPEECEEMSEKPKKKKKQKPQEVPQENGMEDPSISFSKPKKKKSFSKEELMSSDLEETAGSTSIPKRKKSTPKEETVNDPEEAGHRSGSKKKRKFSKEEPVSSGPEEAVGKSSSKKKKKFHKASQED
Chain of UniProt O95747 (O95747 whole entry, looked up): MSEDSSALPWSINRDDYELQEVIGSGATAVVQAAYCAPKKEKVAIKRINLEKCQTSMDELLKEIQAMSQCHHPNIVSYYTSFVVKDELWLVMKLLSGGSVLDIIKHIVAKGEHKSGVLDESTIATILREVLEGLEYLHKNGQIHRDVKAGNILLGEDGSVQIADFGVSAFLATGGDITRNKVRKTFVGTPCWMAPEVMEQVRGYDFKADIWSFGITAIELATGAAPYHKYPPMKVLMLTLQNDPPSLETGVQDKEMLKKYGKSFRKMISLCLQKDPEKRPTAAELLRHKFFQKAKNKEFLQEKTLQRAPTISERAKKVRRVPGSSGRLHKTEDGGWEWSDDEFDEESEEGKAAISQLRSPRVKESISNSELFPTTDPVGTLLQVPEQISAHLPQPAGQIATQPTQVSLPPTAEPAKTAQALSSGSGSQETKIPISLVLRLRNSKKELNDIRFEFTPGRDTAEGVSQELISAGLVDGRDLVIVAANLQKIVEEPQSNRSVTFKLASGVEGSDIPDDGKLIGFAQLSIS
Chain of UniProt P15559 (P15559 whole entry, looked up): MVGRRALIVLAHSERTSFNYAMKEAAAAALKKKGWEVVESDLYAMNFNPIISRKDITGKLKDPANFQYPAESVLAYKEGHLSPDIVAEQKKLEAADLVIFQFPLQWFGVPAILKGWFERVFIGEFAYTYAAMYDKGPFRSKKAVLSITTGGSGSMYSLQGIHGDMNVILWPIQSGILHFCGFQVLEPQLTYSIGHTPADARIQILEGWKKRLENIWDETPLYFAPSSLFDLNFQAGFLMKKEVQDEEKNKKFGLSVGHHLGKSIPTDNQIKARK
Chain of UniProt P17568 (P17568 whole entry, looked up): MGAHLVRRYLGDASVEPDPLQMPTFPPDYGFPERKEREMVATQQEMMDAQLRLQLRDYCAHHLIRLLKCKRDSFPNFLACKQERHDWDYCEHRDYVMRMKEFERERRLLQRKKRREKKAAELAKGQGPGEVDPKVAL
Chain of UniProt Q15014 (Q15014 whole entry, looked up): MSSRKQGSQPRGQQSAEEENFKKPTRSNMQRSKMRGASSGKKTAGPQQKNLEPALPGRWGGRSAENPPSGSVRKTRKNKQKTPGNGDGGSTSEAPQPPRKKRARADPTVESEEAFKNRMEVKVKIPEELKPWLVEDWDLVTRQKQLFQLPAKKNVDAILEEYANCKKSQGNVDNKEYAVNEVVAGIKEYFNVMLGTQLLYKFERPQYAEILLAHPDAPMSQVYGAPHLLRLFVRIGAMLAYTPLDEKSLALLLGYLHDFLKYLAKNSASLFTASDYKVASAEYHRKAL
Chain of UniProt P68402 (P68402 whole entry, looked up): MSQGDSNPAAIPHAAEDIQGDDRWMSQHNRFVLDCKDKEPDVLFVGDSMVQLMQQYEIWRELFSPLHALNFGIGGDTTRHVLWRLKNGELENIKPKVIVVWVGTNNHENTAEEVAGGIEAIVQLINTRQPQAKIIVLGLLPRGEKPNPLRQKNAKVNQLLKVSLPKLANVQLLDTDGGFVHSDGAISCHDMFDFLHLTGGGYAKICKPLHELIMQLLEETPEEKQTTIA
Chain of UniProt O00483 (O00483 whole entry, looked up): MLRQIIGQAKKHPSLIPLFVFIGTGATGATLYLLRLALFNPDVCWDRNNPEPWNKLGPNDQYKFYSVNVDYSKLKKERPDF
Chain of UniProt Q86WQ0 (Q86WQ0 whole entry, looked up): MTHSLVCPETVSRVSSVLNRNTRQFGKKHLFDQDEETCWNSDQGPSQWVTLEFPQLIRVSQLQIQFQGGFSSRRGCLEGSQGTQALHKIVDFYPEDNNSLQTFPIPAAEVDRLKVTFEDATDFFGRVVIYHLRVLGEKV

| Target | log2 fold change [1] | log2 fold change (volasertib) | log2 fold change [2] | log2 fold change (epoxomicin) | log2 fold change [3] | log2 fold change [4] | log2 fold change [5] | log2 fold change (rosiglitazone) | log2 fold change [6] | log2 fold change [7] | log2 fold change (saracatinib) | log2 fold change (sotrastaurin) | log2 fold change (alvocidib) | log2 fold change (Tubastatin A) | log2 fold change [8] | log2 fold change (defactinib) | log2 fold change (rucaparib) | log2 fold change [9] | log2 fold change (encorafenib) | log2 fold change [10] |
| --- | --- | --- | --- | --- | --- | --- | --- | --- | --- | --- | --- | --- | --- | --- | --- | --- | --- | --- | --- | --- |
| MRPL50 (UniProt Q8N5N7) | 0.026 | -0.029 | -0.063 | 0.094 | -0.005 | -0.044 | 0.037 | -0.015 | -0.043 | 0.308 | 0.148 | -0.048 | 0.066 | 0.133 | -0.011 | 0.04 | 0.063 | -0.065 | -0.01 | 0.061 |
| NDUFA7 (UniProt O95182) | -0.19 | -0.109 | -0.023 | 0.052 | 0 | 0.011 | 0.01 | -0.02 | 0.027 | -0.324 (active) | -0.037 | 0.047 | -0.01 | -0.148 | -0.042 | 0 | 0.046 | -0.031 | -0.042 | -0.008 |
| MSH3 (UniProt P20585) | -0.032 | -0.179 | -0.003 | 0.062 | -0.072 | -0.019 | -0.028 | 0.019 | -0.008 | 0.047 | -0.013 | -0.003 | -0.015 | 0.045 | -0.026 | 0.015 | 0.031 | -0.011 | 0.069 | -0.02 |
| MORF4L2 (UniProt Q15014) | 0.074 | 0.023 | 0.014 | 0.085 | 0.014 | 0.075 | -0.125 | -0.051 | 0.12 | 0.076 | -0.002 | -0.01 | 0.022 | 0.136 | -0.003 | 0.011 | 0.056 | -0.1 | 0.04 | 0.066 |
| NSUN2 (UniProt Q08J23) | -0.182 | -0.286 | 0.051 | -0.044 | 0.017 | -0.044 | 0.009 | 0.029 | 0.025 | -0.131 | 0.008 | -0.243 | -0.328 (active) | -0.008 | -0.081 | -0.281 (active) | -0.021 | -0.083 | 0.004 | 0.009 |
| NMNAT1 (UniProt Q9HAN9) | 0.302 | 0.161 | -0.007 | -0.168 | -0.06 | 0.098 | -0.092 | -0.126 | 0.228 | 0.053 | -0.044 | -0.033 | 0.158 | 0.07 | -0.121 | 0.237 | 0.354 | 0.02 | 0.147 | 0.091 |
| MYH10 isoform 3 (UniProt P35580) | -0.082 | -0.216 (active) | 0.026 | 0.094 | -0.025 | -0.036 | 0.024 | 0.022 | -0.064 | -0.077 | 0.019 | -0.058 | -0.034 | 0.002 | 0.024 | -0.039 | -0.056 | -0.005 | 0.017 | -0.023 |
| MRPL34 (UniProt Q9BQ48) | 0.061 | 0.029 | -0.007 | -0.042 | -0.042 | 0.109 | -0.065 | -0.028 | 0.232 | 0.048 | -0.09 | 0 | 0.117 | 0.119 | 0.086 | 0.138 | 0.101 | 0.169 | 0.055 | 0.035 |
| PAFAH1B2 (UniProt P68402) | 0.002 | 0.064 | 0.036 | 0.102 | 0.018 | -0.087 | -0.009 | 0 | -0.037 | -0.016 | -0.016 | 0.097 | 0.031 | -0.058 | -0.029 | 0.022 | 0.037 | 0.078 | -0.006 | -0.026 |
| NDUFB7 (UniProt P17568) | -0.053 | -0.004 | -0.072 | -0.066 | -0.129 | -0.099 | -0.036 | 0.058 | -0.058 | 0.094 | 0.046 | -0.014 | -0.016 | 0.016 | 0.021 | -0.015 | -0.021 | -0.011 | -0.032 | 0.029 |
| OXSR1 (UniProt O95747) | -0.122 | -0.274 (active) | 0.049 | 0.03 | -0.018 | -0.077 | 0.043 | 0.053 | 0.008 | -0.24 (active) | -0.048 | 0.004 | -0.094 | 0.038 | -0.061 | -0.093 | 0.001 | 0.033 | 0.042 | -0.051 |
| NQO1 (UniProt P15559) | 0.011 | 0.057 | 0.276 (active) | 0.083 | 0.159 | -0.064 | -0.005 | 0.013 | 0.356 (active) | 0.046 | -0.076 | -0.002 | -0.108 | 0.027 | 0.161 | -0.038 | -0.077 | -0.008 | 0.005 | -0.022 |
| NDUFA4 (UniProt O00483) | 0.033 | 0.042 | -0.019 | 0.369 (active) | 0.09 | 0.019 | -0.039 | -0.026 | 0.018 | 0.101 | 0.021 | 0.021 | 0.022 | -0.029 | 0.009 | -0.03 | -0.106 | -0.129 | -0.04 | 0.001 |
| NOP56 (UniProt O00567) | 0.141 | 0.238 | 0.034 | -0.44 | -0.006 | 0.066 | -0.208 | -0.079 | 0.299 | 0.168 | -0.034 | 0.018 | 0.104 | -0.01 | -0.067 | 0.375 | 0.233 | -0.028 | 0.057 | 0.007 |
| PAFAH1B3 (UniProt Q15102) | -0.017 | 0.011 | 0.042 | 0.063 | -0.102 | -0.098 | 0.069 | 0.021 | -0.012 | 0.001 | -0.109 | -0.034 | -0.082 | 0.026 | 0.001 | 0.021 | 0.049 | 0.002 | -0.006 | -0.071 |
| NR2C2AP isoform 2 (UniProt Q86WQ0) | -0.108 | -0.061 | -0.018 | 0.023 | -0.055 | 0.018 | 0 | 0.039 | -0.223 | -0.152 | 0.086 | 0.018 | -0.089 | 0.099 | 0.027 | -0.106 | -0.031 | 0.073 | -0.048 | -0.115 |
